# Compound activity deposited in PubChem by Sanford-Burnham Center for Chemical Genomics.
# DUSP3 inh: inhibitors of human VHR1 phosphatase (DUSP3). AID 1992. recombinant VHR phosphatase, colorimetric substrate read-out. 50,000 tested, 0.7% active. P51452. inhibition, % at 20 µM; in the data active means inhibition above about 60%
# Target sequence (P51452 whole entry, looked up): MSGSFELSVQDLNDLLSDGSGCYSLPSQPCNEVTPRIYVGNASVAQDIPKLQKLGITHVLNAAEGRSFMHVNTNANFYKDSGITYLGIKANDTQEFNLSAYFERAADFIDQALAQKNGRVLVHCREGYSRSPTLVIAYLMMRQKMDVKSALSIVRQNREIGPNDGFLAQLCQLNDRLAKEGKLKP
# An asterisk follows results filed as active. Many of the other results were omitted from the sample, so hits are more common in it than they were.
SMILES,DUSP3 inh
O=C(CN(CCc1ccccc1)S(=O)(=O)c1ccccc1)Nc1ccc(Cl)cc1Cl,-36
CCOc1ccccc1NC(=O)c1cc(C(=O)OC)cc([N+](=O)[O-])c1,-49
Cc1ccc(N=C2NC(=O)/C(=C/c3ccc(F)cc3)S2)cc1Cl,-1
N/C(Cc1cccc2ccccc12)=N\OC(=O)c1ccc(F)cc1,-16
Nc1c(C(=O)c2ccccc2)c(-c2ccccc2)nc2nonc12,-17
COc1ccc2c(=O)c(-c3ccccc3OC)c(C(F)(F)F)oc2c1,-3
COc1ccc(C2CC(=O)C3=C(C2)Nc2ccccc2NC3c2ccccc2)cc1 (stereo not given),23
O=C1NC(=S)N(c2ccccc2)C(=O)/C1=C/c1cc(Cl)cc(Cl)c1O,18
COc1ccccc1C(=O)N1CCN(c2ccc(F)cc2)CC1,-19
Cn1cccc1/C=C1/C(=O)NC(=S)N(c2ccc(Cl)cc2)C1=O,70*
CCOc1cc(N2CCOCC2)c(OCC)cc1N,88*
CCc1cc2c(N/N=C\c3ccc([N+](=O)[O-])o3)ncnc2s1,-3
COc1ccc(C2CC(=O)C3=C(C2)Nc2ccccc2NC3c2c(F)cccc2Cl)cc1 (stereo not given),8
COc1ccccc1N1C(=O)NC(=O)/C(=C\c2cc3ccccc3n2C)C1=O,36
Cc1cccc(NC(=O)C2C(c3ccccc3)C=CC(c3ccccc3)C2C(=O)O)c1C (stereo not given),98*
Cc1cc(C=C2C(=O)NC(=O)NC2=O)c(C)n1-c1ccc(F)cc1,-7
Cc1sc(NC(=O)c2cc(-c3cccs3)nc3ccccc23)c(C(N)=O)c1C,88*
OC(COc1cccc(OCC(O)CN2CCOCC2)c1)CN1CCOCC1 (stereo not given),-11
